# High-throughput results as filed in PubChem.
# Rows were chosen to be rich in hits. Some 4.5% of all compounds tested hit in one or more screens of this group.
# Jurkat NFkB inh: inhibitors of the PMA/ionomycin-induced NF-kB reporter in Jurkat cells. inhibition, % at 4 µM. actives 0.53% (n = 330,000). AID 435003. PMA/ionomycin-induced NF-kB luciferase reporter, luminescence; in the data active = inhibition above about 50%
# Beta apoptosis: blocks beta cell apoptosis; INS-1E cytokine-induced death, ATP luminescence, 48 h; percent of positive-control rescue, neutral wells zero; protection from apoptosis, % (concentration not given with the values); actives 0.8% (n = 300,000); AID 435005;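 active = Every replicate reaches about 75%, or at least half do and their mean reaches it too, limit read from the data; inconclusive = At least half of replicates reach the limit but their mean does not; inactive = Under half of replicates reach the limit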;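 note: higher means more ATP so stronger rescue from cytokine killing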
# 697 NFkB inh: lowers PMA/ionomycin-induced NF-kB signal in 697 B cells; AID 435022; inhibition, % at 4 µM; 697 B-cell NF-kB luciferase reporter, 16 h; actives 0.33% (n = 330,000); in the data active = inhibition above about 35%
# Mdm2-MdmX inh: disrupts the human Mdm2-MdmX interaction | SaOS-2 split-luciferase Mdm2/MdmX complementation, luminescence | inhibition, % at 8 µM | actives 3% (n = 330,000) | AID 485346;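 active = inhibition of at least 50% at 8 µM in the primary screen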
# Target sequence (O15151 whole entry, looked up): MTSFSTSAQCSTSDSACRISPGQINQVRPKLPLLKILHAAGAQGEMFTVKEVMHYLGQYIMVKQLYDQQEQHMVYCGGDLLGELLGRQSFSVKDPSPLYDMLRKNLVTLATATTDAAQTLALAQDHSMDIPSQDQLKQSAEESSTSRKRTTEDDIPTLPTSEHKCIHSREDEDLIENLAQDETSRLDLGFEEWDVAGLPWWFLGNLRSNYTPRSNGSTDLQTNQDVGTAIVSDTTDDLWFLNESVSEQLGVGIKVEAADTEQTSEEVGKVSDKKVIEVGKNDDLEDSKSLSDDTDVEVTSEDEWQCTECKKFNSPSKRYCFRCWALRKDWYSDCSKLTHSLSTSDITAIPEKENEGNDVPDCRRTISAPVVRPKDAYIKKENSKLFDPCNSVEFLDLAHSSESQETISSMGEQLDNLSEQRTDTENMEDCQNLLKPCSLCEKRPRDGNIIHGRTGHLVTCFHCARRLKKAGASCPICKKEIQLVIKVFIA
# Target sequence (Q00987 whole entry, looked up): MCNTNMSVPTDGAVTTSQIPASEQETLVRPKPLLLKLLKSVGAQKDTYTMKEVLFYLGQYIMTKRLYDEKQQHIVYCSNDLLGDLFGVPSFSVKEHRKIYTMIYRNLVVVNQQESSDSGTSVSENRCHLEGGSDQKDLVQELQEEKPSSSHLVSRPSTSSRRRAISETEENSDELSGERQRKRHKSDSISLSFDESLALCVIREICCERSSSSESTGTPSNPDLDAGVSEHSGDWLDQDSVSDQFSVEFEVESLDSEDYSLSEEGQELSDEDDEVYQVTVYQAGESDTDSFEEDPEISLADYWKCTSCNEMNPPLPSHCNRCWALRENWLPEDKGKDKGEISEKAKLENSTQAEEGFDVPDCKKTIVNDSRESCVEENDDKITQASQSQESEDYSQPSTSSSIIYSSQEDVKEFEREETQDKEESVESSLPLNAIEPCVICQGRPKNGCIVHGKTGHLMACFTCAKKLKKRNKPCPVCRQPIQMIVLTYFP
# CSC inhib: blocks cancer stem cells. AID 2717. cancer stem cell-like cells viability, luminescence. actives 1.1% (n = 300,000). inhibition, % at 7.5 µM; in the data active = inhibition above about 75%; inconclusive = no clear call, values can overlap the other calls; tested in HMLE shEcad cells
# Gli-Sufu block: blocks Gli-Sufu signaling in a luciferase reporter; Sufu-KO-LIGHT fibroblasts, Gli luciferase reporter luminescence; inhibition, % at 5 µM; actives 0.74% (n = 340,000); AID 588413;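 active = inhibition above about 55%, limit read from the data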
# Jurkat NFkB conf: inhibitors of the PMA/ionomycin-induced NF-kB reporter in Jurkat cells, retest. shares compounds with Jurkat NFkB inh. Jurkat NF-kB luciferase, 16 h. inhibition, % at 4 µM. actives 27% (n = 2,700);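 active = inhibition reaching about 45% at 4 µM in either replicate, limit read from the data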
# A number is an active result; – = inactive; ? = inconclusive; · = no result shown.
SMILES,Jurkat NFkB inh,Beta apoptosis,697 NFkB inh,Mdm2-MdmX inh,CSC inhib,Gli-Sufu block,Jurkat NFkB conf
CC(CCc1ccccc1)NC(=O)c1ccc(-n2cncn2)c([N+](=O)[O-])c1 (centres undefined),–,–,–,–,–,–,·
COc1ccccc1C(=O)N/C(=C\c1cn(S(=O)(=O)N(C)C)c2ccccc12)C(=O)N1CCCCC1,–,–,–,–,–,–,·
CC(=O)Nc1cc(=O)c2cccnc2[nH]1,·,·,·,·,·,–,·
O=C(Nc1ccc(S(=O)(=O)N2CCCCC2)cc1)c1ccc(CN2CCOCC2)cc1,62,–,–,–,–,–,61
COc1ccc(N2CCc3c(C)nc4c(OC)cc(OC)cc4c32)c(OC)c1,–,–,–,–,–,–,·
Cc1nc2ccccc2c2oc(C(=O)N3CCN(C(=O)c4ccco4)CC3)cc12,–,–,–,–,–,–,·
CCOc1ccccc1NC(=O)C(=O)CC(=O)c1ccc(OC)cc1,–,–,–,–,–,–,·
COc1cc(CCC(=O)Nc2nnc(C)s2)cc(OC)c1OC,52,·,–,–,–,–,–
O=C(Nc1ccccc1F)C1CCCN1S(=O)(=O)c1ccc(Cl)cc1 (centres undefined),–,–,–,–,–,–,·
O=C1NC(=S)SC1=Cc1ccc2c(c1)OCO2,·,·,·,·,·,–,·
Cc1ccc(NC2CCCN(C(=O)c3ccc4[nH]ccc4c3)C2)cc1C (centres undefined),–,–,–,–,–,·,·
Cc1ccc(-c2cc(C(=O)N3CCCCCC3)no2)cc1,–,–,–,–,–,–,–
C/C(=N\NC(=O)c1ccccc1Cl)c1ccccn1,89,93,–,–,–,64,–
Cc1nc(NC(=O)c2ccc(F)cc2)sc1C(=O)Nc1ccc2c(c1)CCC2,–,–,–,–,–,–,·
O=C(Nc1ccc(F)cc1)c1ccc(CN2CCc3ccccc3C2)cc1,58,–,–,–,–,–,–
O=C(C=Cc1ccccc1Cl)c1ccccc1,·,·,·,·,·,–,·
COc1ccc(C(=O)COc2ccc(C(C)=O)cc2OC)cc1OC,·,·,·,·,·,–,·
C/C(=N\N1CCN(Cc2ccccc2Cl)CC1)c1ccc([N+](=O)[O-])cc1,51,–,–,–,–,–,–
CC(=O)NS(=O)(=O)c1ccc(NC(=O)c2ccc(S(=O)(=O)N3CCCC3)cc2)cc1,–,–,–,–,·,–,·
COc1ccc(-c2nc3c(Br)c(N)c(Br)cc3o2)cc1,–,·,–,–,–,–,–
CCCc1ccc(Oc2coc3cc(OCC(=O)Nc4ccccc4C)ccc3c2=O)cc1,–,–,–,–,–,–,·
CC(C)c1onc(C(=O)N2CCN(c3ccccc3)CC2)c1[N+](=O)[O-],–,–,–,–,–,–,·
Cc1cc(C)c(S(=O)(=O)c2cccc(Cl)c2)c(=O)[nH]1,–,–,–,–,–,–,·
COc1cccc(C(=O)OCC(=O)NCC2CCCO2)c1 (centres undefined),–,–,–,–,–,–,·
O=C(COC(=O)c1cccc(OC(F)F)c1)Nc1cccc(S(=O)(=O)N2CCCC2)c1,63,–,–,–,–,–,–
SMILES,Jurkat NFkB inh,Beta apoptosis,697 NFkB inh,Mdm2-MdmX inh,CSC inhib,Gli-Sufu block,Jurkat NFkB conf
Cn1cc(/C=C/c2cc[n+](C)cc2)c2cc(F)ccc21,·,–,·,·,–,–,·
COc1cccc(CCNC(=O)CCc2nnc(-c3cc(C)oc3C)o2)c1,–,–,–,–,–,–,·
CCOC(=O)c1ccc(NC(=O)c2nc[nH]c2C(=O)NCCCCNC(=O)c2[nH]cnc2C(=O)Nc2ccc(C(=O)OCC)cc2)cc1,67,–,–,–,?,–,–
O=C(C1CC(=O)N(c2ccccc2)C1)N1CCN(c2ccccc2)CC1 (centres undefined),–,–,–,–,–,–,·
CC(C)(C)c1ccc(/C=N/NC(=O)c2ccccn2)cc1,–,–,–,–,–,–,–
COC(=O)C1=C(C)N(Cc2ccccc2)C(=NCCCCO)N[C@H]1CCc1ccccc1,–,–,–,–,–,–,·
Cc1ccsc1/C=N/Nc1cccc(C(=O)O)c1,56,–,–,–,–,–,–
CC(C)c1ccc(/C=N/Nc2ccc(C(=O)O)cc2)cc1,55,–,–,–,–,–,–
N#Cc1cn(N2CCCCC2)c(=O)[nH]c1=O,–,·,–,–,·,–,·
COc1cccc(CC(=O)OCC(=O)Nc2c(C)nn(-c3ccccc3)c2C)c1,–,·,–,–,·,–,·
O=C(Nc1cc2c3c(c1)CC(=O)N3CCC2)c1ccc(Cl)cc1,–,–,–,–,–,–,·
COc1cc(-c2nc3cnccn3c2Nc2ccc3c(c2)OCCO3)ccc1O,–,–,–,–,–,–,·
Cc1ccc(S(=O)(=O)Nc2ccc(NC(=O)c3ccc(F)cc3)cc2)cc1,–,–,–,–,–,–,·
CC(C)c1ccc(/C=N/NC(=O)c2ccccc2Cl)cc1,52,–,–,–,–,–,–
O=S(=O)(c1ccccc1)c1cnc(-c2cccnc2)nc1-c1ccccc1,–,–,–,–,–,–,·
CCOc1cc(/C=N/Nc2cccc(C(=O)O)c2)ccc1OC(=O)c1ccccc1,58,·,–,–,·,–,–
CCOC(=O)c1c(C)[nH]c(C)c1S(=O)(=O)NCCCN1CCOCC1,–,–,–,–,–,–,·
O=[N+]([O-])c1ccc(N2CCN(c3cccc(Cl)c3)CC2)cn1,53,–,–,–,·,–,–
O=C(c1cccc(C(F)(F)F)c1)N1CCC2(CC1)NCCc1[nH]cnc12,–,–,–,–,–,–,·
CCC(=O)c1ccc(OCC(=O)Nc2ccccc2N2CCCCC2)cc1,51,–,–,–,–,–,–
COc1ccc(CNC(=O)c2ccccc2SCC(=O)NCc2ccco2)cc1,–,–,–,–,–,–,·
Cn1cc(/C=N/n2cnc3scc(-c4ccccc4)c3c2=O)c2ccccc21,63,–,–,–,–,–,–
CC1(C)Cc2nc3sc4c(=O)n(CC(=O)NCc5ccccc5)cnc4c3cc2CO1,61,–,–,–,–,–,–
COc1ccc(Nc2ncnc3scc(-c4ccc(OC)cc4)c23)cc1,52,–,–,–,–,–,–
Clc1ccccc1-c1nnc2sc(-c3ccncc3)nn12,–,–,–,–,–,–,·
SMILES,Jurkat NFkB inh,Beta apoptosis,697 NFkB inh,Mdm2-MdmX inh,CSC inhib,Gli-Sufu block,Jurkat NFkB conf
O=C(Nc1nc2ccccc2n1CCN1CCOCC1)c1ccccc1,–,–,–,–,–,–,·
Cc1cc(=O)oc2cc(Oc3ncccc3[N+](=O)[O-])ccc12,–,–,–,–,–,–,·
O=C(NCc1ccccc1)c1ccc(C(=O)NCc2ccccc2)cc1,·,·,·,·,·,–,·
O=C(Nc1nc(-c2ccc(Cl)s2)cs1)c1ccco1,–,–,–,–,–,–,·
O=C(Nc1nc2ccccc2c(=O)s1)c1ccco1,64,–,–,–,–,–,–
O=C(c1cc(-c2ccc(F)cc2)on1)N1CCCCCC1,–,–,–,–,–,–,·
COc1cc(/C=N/NC(=O)c2cccc(NC(=O)c3ccccc3C)c2)ccc1O,–,·,–,–,–,–,·
